Screen size: about 5,500 compounds; about 2,000 (36%) were called active. Not shown: some 18% with an inconclusive outcome. No stated cut-off is given here; in the data, active means normalized growth mostly below about 0.91 (no sharp cut-off); inconclusive means no clear call, values can overlap the other calls; inactive means mostly above about 0.92. This is one part of the list.
Test: chemical genetic growth profiling, strain panel (AID 1159580);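 further: tested at 20 µM; growth read once vehicle control cultures reached saturation at 30 °C; 1 = growth at the plate median or of vehicle wells; lower values mean less growth of the strain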
Conditions: S. cerevisiae deletion strains, growth OD

Measured: normalized growth

O=C(CC(=O)c1ccccc1)c1ccccc1
active: locus YAL021C, strain ccr4, hits give low values 0.0705 | locus YAL026C, strain drs2, hits give low values 0.175 | locus YAL030W, strain snc1, hits give low values 0.318 | locus YBL061C, strain skt5, hits give low values 0.12 | locus YBR009C, strain hhf1, hits give low values 0.194 | locus YBR023C, strain chs3, hits give low values 0.211 | locus YBR171W, strain sec66, hits give low values 0.735 | locus YBR231C, strain swc5, hits give low values 0.177 | locus YBR279W, strain paf1, hits give low values 0.453 | locus YCL011C, strain gbp2, hits give low values 0.3 | locus YCL016C, strain dcc1, hits give low values 0.43 | locus YCL069W, strain vba3, hits give low values 0.362 | locus YCR088W, strain abp1, hits give low values 0.462 | locus YDL005C, strain med2, hits give low values 0.596 | locus YDL040C, strain nat1, hits give low values 0.698 | locus YDR001C, strain nth1, hits give low values 0.639 | locus YDR069C, strain doa4, hits give low values 0.0695 | locus YDR137W, strain rgp1, hits give low values 0.135 | locus YDR159W, strain sac3, hits give low values 0.541 | locus YDR195W, strain ref2 0.516 | locus YDR297W, strain sur2, hits give low values 0.192 | locus YDR334W, strain swr1, hits give low values 0.152 | locus YDR335W, strain msn5, hits give low values 0.227 | locus YDR392W, strain spt3, hits give low values 0.396 | locus YEL003W, strain gim4, hits give low values 0.379 | locus YEL037C, strain rad23, hits give low values 0.342 | locus YEL061C, strain CIN8 (second series), hits give low values 0.437 | locus YER015W, strain faa2, hits give low values 0.122 | locus YER016W, strain bim1, hits give low values 0.544 | locus YER111C, strain swi4, hits give low values 0.204 | locus YER155C, strain BEM2 (second series), hits give low values 0.381 | locus YFR010W, strain ubp6, hits give low values 0.171 | locus YGL167C, strain pmr1, hits give low values 0.166 | locus YGL173C, strain kem1, hits give low values 0.119 | locus YGL227W, strain vid30, hits give low values 0.725 | locus YGL240W, strain doc1, hits give low values 0.457 | locus YGL253W, strain hxk2, hits give low values 0.147 | locus YHR013C, strain ard1, hits give low values 0.14 | locus YHR027C, strain rpn1, hits give low values 0.0797 | locus YHR030C, strain SLT2, hits give low values 0.515 | locus YHR079C, strain IRE1, hits give low values 0.468 | locus YHR142W, strain chs7, hits give low values 0.171 | locus YJL092W, strain hpr5, hits give low values 0.432 | locus YJL095W, strain BCK1 (second series), hits give low values 0.108 | locus YJL095W, strain BCK1, hits give low values 0.524 | locus YJL115W, strain asf1, hits give low values 0.546 | locus YJL129C, strain trk1, hits give low values 0.596 | locus YJL154C, strain vps35, hits give low values 0.237 | locus YJL164C, strain tpk1, hits give low values 0.154 | locus YJL166W, strain qcr8, hits give low values 0.16 | locus YJR066W, strain TOR1, hits give low values 0.565 | locus YKL160W, strain elf1, hits give low values 0.578 | locus YKR026C, strain gcn3, hits give low values 0.685 | locus YKR091W, strain srl3, hits give low values 0.527 | locus YLL001W, strain dnm1, hits give low values 0.363 | locus YLL026W, hits give low values 0.373 | locus YLL041C, strain sdh2, hits give low values 0.328 | locus YLR027C, strain aat2, hits give low values 0.261 | locus YLR113W, strain HOG1, hits give low values 0.348 | locus YLR221C, strain rsa3, hits give low values 0.284 | locus YLR258W, strain gsy2, hits give low values 0.234 | locus YLR262C, strain YPT6 (second series), hits give low values 0.101 | locus YLR320W, strain mms22, hits give low values 0.207 | locus YLR342W, strain FKS1, hits give low values 0.344 | locus YLR357W, strain rsc2, hits give low values 0.471 | locus YLR370C, strain arc18, hits give low values 0.147 | locus YLR384C, strain iki3, hits give low values 0.437 | locus YML120C, strain ndi1, hits give low values 0.498 | locus YMR058W, strain fet3, hits give low values 0.0728 | locus YMR125W, strain sto1, hits give low values 0.82 | locus YMR129W, hits give low values 0.393 | locus YMR205C, strain PFK2, hits give low values 0.242 | locus YMR231W, strain pep5, hits give low values 0.0832 | locus YNL071W, strain lat1, hits give low values 0.351 | locus YNL183C, strain NPR1, hits give low values 0.517 | locus YNL209W, strain ssb2, hits give low values 0.0845 | locus YNL248C, strain rpa49, hits give low values 0.552 | locus YNL322C, strain KRE1 (second series), hits give low values 0.619 | locus YNR049C, strain mso1, hits give low values 0.434 | locus YOR001W, strain rrp6, hits give low values 0.45 | locus YOR070C, strain gyp1, hits give low values 0.575 | locus YOR080W, strain dia2, hits give low values 0.127 | locus YOR083W, strain WHI5, hits give low values 0.186 | locus YOR106W, strain vam3, hits give low values 0.0633 | locus YOR231W, strain MKK1, hits give low values 0.497 | locus YOR265W, strain rbl2, hits give low values 0.179 | locus YOR270C, strain vph1, hits give low values 0.105 | locus YOR290C, strain snf2, hits give low values 0.391 | locus YPL051W, strain arl3, hits give low values 0.102 | locus YPL078C, strain atp4, hits give low values 0.414 | locus YPL106C, strain sse1, hits give low values 0.416 | locus YPL240C, strain hsp82, hits give low values 0.4 | locus YPL256C, strain CLN2, hits give low values 0.57

Source: PubChem BioAssay AID1159580 (chemical genetic matrix, 2015)
